# Test results taken from PubChem BioAssay (EPA / NIEHS).
# The source made the active and inactive calls. Rule for the calls: active = hit-call score of the fitted dose curve at least 0.9, where 1 is the maximum; inactive = score below 0.9.
# Key:
# [1] = read-out: Macrophage colony-stimulating factor (MCSF), CSF1 (gene 1435); experiment: BSK_hDFCGF_MCSF: BioMAP Diversity Plus: hDFCGF Assay for Macrophage colony-stimulating factor (MCSF) Biomarker Activity (AID 2283060); conditions: primary human foreskin fibroblasts; actives raise or lower the signal
# In short: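 M-CSF levels, determined by ELISA, are taken at 24 h after dosing human skin fibroblasts. Responses in either direction are fitted with DMSO serving as the baseline.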
# [2] = BSK_hDFCGF_SRB: Viability Assessment in the BioMAP Diversity Plus: hDFCGF Assay (AID 2283061); conditions: primary human foreskin fibroblasts;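 note: cells exposed to compound for 24 h before the read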
# In short: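 Cells were dosed with test chemical, cultured 24 h, fixed with 10% TCA, then stained with 0.1% SRB and read at 560 nm. The fibroblasts were human foreskin primary cells, and DMSO served as baseline.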
# [3] = read-out: TIMP metallopeptidase inhibitor 1 (TIMP1), TIMP1 (gene 7076); experiment: BSK_hDFCGF_TIMP1: BioMAP Diversity Plus: hDFCGF Assay for TIMP metallopeptidase inhibitor 1 (TIMP1) Biomarker Activity (AID 2283062); conditions: primary human foreskin fibroblasts; actives raise or lower the signal
# In short: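 Fibroblasts from human foreskin are treated with test chemical and harvested at 24 h. TIMP-1 is quantified by ELISA, and gain or loss of signal is scored against DMSO.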
# [4] = read-out: Monokine induced gamma interferon (MIG), CXCL9 (gene 4283); experiment: BSK_hDFCGF_MIG: BioMAP Diversity Plus: hDFCGF Assay for Monokine induced gamma interferon (MIG) Biomarker Activity (AID 2283063); conditions: primary human foreskin fibroblasts; actives raise or lower the signal
# In short: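 MIG signal, determined by ELISA, reflects 24 h chemical exposure of human skin primary fibroblasts. DMSO serves as negative control and baseline.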
# [5] = read-out: Matrix Metallopeptidase 1 (MMP1), MMP1 (gene 4312); experiment: BSK_hDFCGF_MMP1: BioMAP Diversity Plus: hDFCGF Assay for Matrix Metallopeptidase 1 (MMP1) Biomarker Activity (AID 2283064); conditions: primary human foreskin fibroblasts; actives raise or lower the signal
# In short: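 Primary human foreskin fibroblasts exposed to chemicals for 24 h; MMP1 measured by ELISA. Cytotoxicity tracked by SRB staining in parallel cultures; bidirectional fit relative to DMSO.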
# [6] = read-out: Vascular cell adhesion molecule 1 (VCAM1), VCAM1 (gene 7412); experiment: BSK_hDFCGF_VCAM1: BioMAP Diversity Plus: hDFCGF Assay for Vascular cell adhesion molecule 1 (VCAM1) Biomarker Activity (AID 2283065); conditions: primary human foreskin fibroblasts; actives raise or lower the signal
# In short: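 Cells are dosed, cultured for 24 h, then VCAM-1 is quantified by ELISA; signal increases and decreases are both fitted relative to DMSO.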
# [7] = read-out: Plasminogen activator inhibitor-1 (PAI1), SERPINE1 (gene 5054); experiment: BSK_hDFCGF_PAI1: BioMAP Diversity Plus: hDFCGF Assay for Plasminogen activator inhibitor-1 (PAI1) Biomarker Activity (AID 2283066); conditions: primary human foreskin fibroblasts; actives raise or lower the signal
# In short: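 Human foreskin fibroblasts in the hDFCGF system were dosed with compound for 24 h; PAI-1 was quantified by ELISA. Bidirectional curve fitting used DMSO as negative control and baseline.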
# [8] = read-out: Intercellular Adhesion Molecule 1 (ICAM1), ICAM1 (gene 3383); experiment: BSK_KF3CT_ICAM1: BioMAP Diversity Plus: KF3CT Assay for Intercellular Adhesion Molecule 1 (ICAM1) Biomarker Activity (AID 2283067); conditions: primary human keratinocytes with fibroblasts; actives raise or lower the signal
# In short: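 Dose the keratinocyte/fibroblast co-culture, wait 24 h, measure ICAM-1 by ELISA, then fit increases or decreases against DMSO. Cytotoxicity is checked in parallel cultures by SRB total-protein staining.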
# [9] = BSK_KF3CT_SRB: Viability Assessment in the BioMAP Diversity Plus: KF3CT Assay (AID 2283069); conditions: primary human keratinocytes with fibroblasts;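 note: fitted for both signal gain and loss against DMSO baseline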
# In short: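 Human keratinocyte and foreskin fibroblast co-culture exposed to chemical for 24 h. Total protein measured in parallel cultures by 0.1% sulforhodamine B staining after 10% TCA fixation, read at 560 nm; bidirectional fit relative to DMSO.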
# [10] = read-out: Interleukin-1 alpha (IL1a), IL1A (gene 3552); experiment: BSK_KF3CT_IL1a: BioMAP Diversity Plus: KF3CT Assay for Interleukin-1 alpha (IL1a) Biomarker Activity (AID 2283070); conditions: primary human keratinocytes with fibroblasts; actives raise or lower the signal
# In short: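 Primary human keratinocyte plus foreskin fibroblast co-culture, dosed and measured at 24 h in 96-well plates. IL-1a level quantified by ELISA; bidirectional fit relative to DMSO.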
# [11] = read-out: C-C motif chemokine 2 (Homo sapiens) (UniProt P13500); experiment: BSK_KF3CT_MCP1: BioMAP Diversity Plus: KF3CT Assay for Monocyte Chemoattractant Protein 1 (MCP1/CCL2) Biomarker Activity (AID 2283073); conditions: primary human keratinocytes with fibroblasts; actives raise or lower the signal
# In short: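 Keratinocytes and foreskin fibroblasts were co-cultured, dosed with chemical, and sampled 24 h later. MCP-1 was quantified by ELISA, and the endpoint was analyzed with bidirectional fitting using DMSO as negative control.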
# [12] = read-out: Matrix Metallopeptidase 9 (MMP9), MMP9 (gene 4318); experiment: BSK_KF3CT_MMP9: BioMAP Diversity Plus: KF3CT Assay for Matrix Metallopeptidase 9 (MMP9) Biomarker Activity (AID 2283074); conditions: primary human keratinocytes with fibroblasts; actives raise or lower the signal
# In short: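 Human keratinocyte and foreskin fibroblast co-culture exposed to chemicals for 24 h; MMP9 biomarker measured by ELISA, bidirectional fitting relative to DMSO; cytotoxicity tracked by SRB total protein staining in parallel cultures.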
# [13] = read-out: urokinase plasminogen activator (uPA), PLAU (gene 5328); experiment: BSK_KF3CT_uPA: BioMAP Diversity Plus: KF3CT Assay for urokinase plasminogen activator (uPA) Biomarker Activity (AID 2283075); conditions: primary human keratinocytes with fibroblasts; actives raise or lower the signal
# In short: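 Primary human keratinocyte/foreskin fibroblast co-culture exposed to chemical; uPA measured by ELISA at 24 h. Bidirectional fit versus DMSO, with parallel SRB total-protein staining for cytotoxicity.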
# [14] = read-out: CD40, CD40 (gene 958); experiment: BSK_LPS_CD40: BioMAP Diversity Plus: LPS Assay for CD40 Biomarker Activity (AID 2283076); conditions: primary human HUVEC with PBMC; actives raise or lower the signal
# In short: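 CD40 signal, measured by ELISA, is fitted in both directions relative to DMSO vehicle. The system is an LPS-driven human vascular primary co-culture of endothelial cells and PBMC, sampled 24 h after compound addition.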
# [15] = read-out: Interleukin-8 (IL8), CXCL8 (gene 3576); experiment: BSK_LPS_IL8: BioMAP Diversity Plus: LPS Assay for Interleukin-8 (IL8) Biomarker Activity (AID 2283078); conditions: primary human HUVEC with PBMC; actives raise or lower the signal
# In short: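 Endothelial cells and PBMC from human donors are co-cultured, treated with chemicals and LPS, then assayed for IL-8 by ELISA after 24 h. Parallel SRB staining (0.1% SRB after 10% TCA fixation, 560 nm) flags cytotoxicity.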
# [16] = BSK_LPS_SRB: Viability Assessment in the BioMAP Diversity Plus: LPS Assay (AID 2283079); conditions: primary human HUVEC with PBMC;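 note: total protein by sulforhodamine B absorbance as a cytotoxicity measure; measured one day after compound addition; fitted in both directions against DMSO so loss or gain of signal counts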
# In short: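 Overt cytotoxicity was gauged by sulforhodamine B total-protein staining in a primary human vascular endothelial and mononuclear cell co-culture 24 h post-dosing. Activity was fitted in both directions relative to DMSO.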
# [17] = read-out: Transforming growth factor beta 1 (TGFb1), TGFB1 (gene 7040); experiment: BSK_KF3CT_TGFb1: BioMAP Diversity Plus: KF3CT Assay for Transforming growth factor beta 1 (TGFb1) Biomarker Activity (AID 2283072); conditions: primary human keratinocytes with fibroblasts; actives raise or lower the signal
# In short: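 Human keratinocyte plus foreskin fibroblast primary co-culture, dosed with chemical for 24 h. TGF-b1 quantified by ELISA. Activity fitted bidirectionally against DMSO negative control as baseline.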
# [18] = read-out: Interferon-gamma inducible Protein 10 (IP10), CXCL10 (gene 3627); experiment: BSK_KF3CT_IP10: BioMAP Diversity Plus: KF3CT Assay for Interferon-gamma inducible Protein 10 (IP10) Biomarker Activity (AID 2283068); conditions: primary human keratinocytes with fibroblasts; actives raise or lower the signal
# In short: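 KF3CT co-culture (keratinocytes + foreskin fibroblasts), 24 h compound, IP-10 by ELISA; bidirectional fit vs DMSO baseline.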
# [19] = read-out: TIMP metallopeptidase inhibitor 2 (TIMP2), TIMP2 (gene 7077); experiment: BSK_KF3CT_TIMP2: BioMAP Diversity Plus: KF3CT Assay for TIMP metallopeptidase inhibitor 2 (TIMP2) Biomarker Activity (AID 2283071); conditions: primary human keratinocytes with fibroblasts; actives raise or lower the signal
# In short: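 Human primary keratinocyte/foreskin fibroblast co-culture dosed with chemical and sampled at 24 h. TIMP-2 levels quantified by ELISA; bidirectional fitting against DMSO negative control as baseline.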
# [20] = read-out: E-selectin (Homo sapiens) (UniProt P16581); experiment: BSK_LPS_Eselectin: BioMAP Diversity Plus: LPS Assay for Eselectin Biomarker Activity (AID 2283077); conditions: primary human HUVEC with PBMC; actives raise or lower the signal
# In short: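 Signal of E-selectin, detected by ELISA, served as the endpoint; cells were umbilical vein endothelium with PBMC, read 24 h after treatment. DMSO defined baseline, and both increases and decreases were fitted.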
# Chain of E-selectin (Homo sapiens) (P16581 whole entry, looked up): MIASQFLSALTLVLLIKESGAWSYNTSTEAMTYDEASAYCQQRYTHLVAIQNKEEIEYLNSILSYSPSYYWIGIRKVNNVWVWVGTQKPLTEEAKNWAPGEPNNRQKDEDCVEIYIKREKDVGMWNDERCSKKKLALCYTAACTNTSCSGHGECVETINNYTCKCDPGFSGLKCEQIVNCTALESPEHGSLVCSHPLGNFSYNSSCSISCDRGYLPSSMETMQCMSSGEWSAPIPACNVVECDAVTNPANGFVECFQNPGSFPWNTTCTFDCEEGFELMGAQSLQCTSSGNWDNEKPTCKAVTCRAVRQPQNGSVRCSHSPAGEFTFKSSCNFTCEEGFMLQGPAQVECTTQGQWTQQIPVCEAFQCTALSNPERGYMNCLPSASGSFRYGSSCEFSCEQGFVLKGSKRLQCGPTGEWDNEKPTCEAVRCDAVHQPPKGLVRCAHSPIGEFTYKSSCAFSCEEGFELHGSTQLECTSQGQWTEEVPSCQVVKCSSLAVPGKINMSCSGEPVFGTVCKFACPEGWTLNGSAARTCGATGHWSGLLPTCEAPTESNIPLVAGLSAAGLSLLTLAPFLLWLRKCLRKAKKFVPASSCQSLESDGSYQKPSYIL
structure (smiles),measurement,setting,value
NC(=O)C(F)(F)C(F)(F)F,outcome,[1],inactive
same,outcome,[2],inactive
same,outcome,[3],inactive
same,outcome,[4],inactive
same,outcome,[5],inactive
same,outcome,[6],inactive
same,outcome,[7],inactive
same,outcome,[8],inactive
same,outcome,[9],inactive
same,outcome,[10],inactive
same,outcome,[11],inactive
same,outcome,[12],inactive
same,outcome,[13],inactive
same,outcome,[14],inactive
same,outcome,[15],inactive
same,outcome,[16],inactive
CCCCN(CCCC)N=O,outcome,[1],inactive
same,outcome,[2],inactive
same,outcome,[3],inactive
same,outcome,[4],inactive
same,outcome,[5],inactive
same,outcome,[6],inactive
same,outcome,[7],inactive
same,outcome,[8],inactive
same,outcome,[9],inactive
same,outcome,[10],inactive
same,outcome,[17],inactive
same,outcome,[11],inactive
same,outcome,[12],inactive
same,outcome,[13],inactive
same,outcome,[14],inactive
same,outcome,[15],inactive
same,outcome,[16],inactive
ClC(Cl)(Cl)c1ccccc1,outcome,[1],inactive
same,outcome,[2],inactive
same,outcome,[3],inactive
same,outcome,[4],inactive
same,outcome,[6],inactive
same,outcome,[7],inactive
same,outcome,[8],inactive
same,outcome,[18],inactive
same,outcome,[9],inactive
same,outcome,[10],inactive
same,outcome,[19],inactive
same,outcome,[17],inactive
same,outcome,[11],inactive
same,outcome,[12],inactive
same,outcome,[13],inactive
same,outcome,[14],inactive
same,outcome,[20],inactive
same,outcome,[15],inactive
same,outcome,[16],inactive
CCC1(c2ccccc2)C(=O)N=C(O)NC1=O (stereo unspecified),outcome,[1],inactive
same,outcome,[2],inactive
same,outcome,[3],inactive
same,outcome,[4],inactive
same,outcome,[5],inactive
same,outcome,[6],inactive
same,outcome,[7],inactive
same,outcome,[8],inactive
same,outcome,[9],inactive
same,outcome,[10],inactive
same,outcome,[19],inactive
same,outcome,[17],inactive
same,outcome,[11],inactive
same,outcome,[12],inactive
same,outcome,[13],inactive
same,outcome,[14],inactive
same,outcome,[15],inactive
same,outcome,[16],inactive
O=S(=O)(F)C(F)(F)C(F)(F)C(F)(F)C(F)(F)C(F)(F)C(F)(F)C(F)(F)C(F)(F)F,outcome,[1],inactive
same,outcome,[2],inactive
same,outcome,[3],inactive
same,outcome,[4],inactive
same,outcome,[5],inactive
same,outcome,[6],inactive
same,outcome,[7],inactive
same,outcome,[8],inactive
same,outcome,[9],inactive
same,outcome,[10],inactive
same,outcome,[19],inactive
same,outcome,[11],inactive
same,outcome,[12],inactive
same,outcome,[13],inactive
same,outcome,[14],inactive
same,outcome,[15],inactive
same,outcome,[16],inactive
OCC(F)(F)OC(F)(F)C(F)(F)OC(F)(F)CO,outcome,[1],inactive
same,outcome,[2],inactive
same,outcome,[3],inactive
same,outcome,[4],inactive
same,outcome,[6],inactive
same,outcome,[7],inactive
same,outcome,[8],inactive
same,outcome,[18],inactive
same,outcome,[9],inactive
same,outcome,[10],inactive
same,outcome,[19],inactive
same,outcome,[11],inactive
same,outcome,[12],inactive
same,outcome,[13],inactive
same,outcome,[14],inactive
same,outcome,[15],inactive
same,outcome,[16],inactive
CCOP(=S)(NC(C)C)Oc1ccccc1C(=O)OC(C)C (stereo unspecified),outcome,[1],inactive
same,outcome,[2],inactive
same,outcome,[3],inactive
same,outcome,[4],inactive
same,outcome,[6],inactive
same,AC50,[7],257 nM (active)
same,outcome,[8],inactive
same,outcome,[18],inactive
same,outcome,[9],inactive
same,outcome,[10],inactive
same,outcome,[19],inactive
same,outcome,[17],inactive
same,outcome,[11],inactive
same,outcome,[12],inactive
same,outcome,[13],inactive
same,outcome,[14],inactive
same,outcome,[20],inactive
same,outcome,[15],inactive
same,outcome,[16],inactive
Cc1ccc2c(c1N)C(=O)c1ccccc1C2=O,outcome,[1],inactive
same,outcome,[2],inactive
same,outcome,[3],inactive
same,outcome,[4],inactive
same,outcome,[5],inactive
same,outcome,[6],inactive
same,outcome,[7],inactive
same,outcome,[8],inactive
same,outcome,[9],inactive
same,outcome,[10],inactive
same,outcome,[17],inactive
same,outcome,[11],inactive
same,outcome,[12],inactive
same,outcome,[13],inactive
same,outcome,[14],inactive
same,outcome,[20],inactive
same,outcome,[15],inactive
same,outcome,[16],inactive
